Source: PubChem
Only some compounds are listed: those with a hit (about 6.7% of all), similar ones and a draw of the others.
PINK1 modulator: PINK1 expression modulation; PINK1 immunofluorescence, high-content cytometry, 24 h; Potency, µM (doses to about 76.6 µM), hits mostly activators; 410,000 compounds, 0.2% hits; active means well fitted activation curve with a large enough effect; inconclusive means small, poorly fitted or top-dose-only effect; cell line not stated here; further: nearly all actives have a fitted effect of over 65% in size
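Cells are seeded, rested 12 hours, then given compound at five concentrations or DMSO for 24 hours. After fixation, blocking and antibody staining, PINK1 amount and mitochondrial localization are scored; CCCP serves as control.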
KB-V1 MDR tox: KB-V1 MDR subline cytotoxicity; AID 1347076; Potency, µM (top dose mostly 46.1 µM), usual class: cytotoxic; KB-V1 MDR cells viability, CellTiter-Glo, 72 h; 400,000 compounds, 3.4% hits; further: nearly all actives have a fitted effect of over 60% in size
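KB-V1 cells (P-gp-expressing MDR subline of KB-3-1) in phenol-red-free DMEM with 10% FBS were exposed to library compounds over a concentration series for 72 h at 37 degrees C. Viability read by CellTiter-Glo luminescence; concentration-effect curves fitted after normalization.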
SW480 rereplic: induces DNA re-replication in SW480 colon adenocarcinoma cells; SW480 DNA re-replication, Hoechst DNA content imaging, 48 h; Potency, µM (series often up to 46.1 µM), actives largely listed as activators; 340,000 compounds, 1.8% hits; further: nearly all actives have a fitted effect of over 55% in size
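Compounds, transferred as 23 nL by pin tool, were incubated with cells for 48 hr; DNA content per nucleus was then quantified by Hoechst staining and fluorescence plate imaging.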
KB-3-1 tox: KB-3-1 parental cell cytotoxicity | KB-3-1 viability, CellTiter-Glo ATP luminescence, 72 h | Potency, µM (titrated, usually from 46.1 µM), most hits filed as cytotoxic | 400,000 compounds, 1.4% hits; further: nearly all actives have a fitted effect of over 60% in size
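Luminescent ATP read-out (CellTiter-Glo) measures survival of drug-naive KB-3-1 cells after 72 h compound exposure at 37 °C. Titration series was screened from lowest to highest concentration, with DMSO vehicle plates as background controls.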
MCF10A rerep: inducers of DNA re-replication in MCF 10A breast cells; MCF 10A DNA re-replication, Hoechst nuclear intensity, 48 h; Potency, µM (highest dose often 46.1 µM), most hits filed as activators; 350,000 compounds, 2.9% hits; AID 624296; further: nearly all actives have a fitted effect of over 50% in size
Hits are given with their value. Unless noted, the call rests on the fitted dose curve; in most records, active means well fitted curve in the direction sought with a large enough effect; inconclusive means small, poorly fitted or top-dose-only effect, or another doubt; inactive means no such curve, though single readings can be large; an effect the other way counts as inactive or inconclusive.

How did CC1=C2C3OC(=O)C(C)C3CCC2(C)C=C(Cl)C1=O (stereo not drawn) do in these assays?
PINK1 modulator: inactive; KB-V1 MDR tox: inactive; KB-3-1 tox: inactive

Results for COc1cc(/C=C/C(=O)N2CCN(C(=O)/C=C/c3cc(OC)c(OC)c(OC)c3)CC2)cc(OC)c1OC ?
PINK1 modulator: inactive; KB-V1 MDR tox: inactive; SW480 rereplic: inactive; KB-3-1 tox: inactive; MCF10A rerep: inactive

What do the screens show for `Cc1ccc(C(=O)/C=C/Nc2cccc(O)c2)cc1`?
KB-V1 MDR tox: inactive; SW480 rereplic: inconclusive; KB-3-1 tox: inactive; MCF10A rerep: 23.1µM

Results for Cc1ccc(-n2[nH]c(C)c(/C=N/Nc3ccc([N+](=O)[O-])cc3[N+](=O)[O-])c2=O)cc1C ?
PINK1 modulator: inconclusive; KB-V1 MDR tox: 13µM; SW480 rereplic: inactive; KB-3-1 tox: inconclusive; MCF10A rerep: 14.6µM

Results for CC(C)CC(=O)NC(NC(=S)Nc1ccccc1)C(Cl)(Cl)Cl (stereo not drawn) ?
PINK1 modulator: inactive; KB-V1 MDR tox: inconclusive; SW480 rereplic: inactive; KB-3-1 tox: inactive; MCF10A rerep: inactive

Results for COc1cc2ccnc(Cc3cccc(OC)c3OC)c2cc1OC ?
PINK1 modulator: inactive; KB-V1 MDR tox: 2.1µM; SW480 rereplic: inactive; KB-3-1 tox: 7.3µM; MCF10A rerep: inconclusive

How did Cc1ccnc(Nc2nc(-c3ccc(O)cc3O)cs2)c1 do in these assays?
PINK1 modulator: inactive; KB-V1 MDR tox: inactive; SW480 rereplic: inactive; KB-3-1 tox: inactive; MCF10A rerep: inconclusive

Results for O=C(c1ccoc1)N1CCN(c2cc(-c3ccccc3)nc3cc(-c4ccccc4)nn23)CC1 ?
PINK1 modulator: inactive; KB-V1 MDR tox: inconclusive; KB-3-1 tox: 16µM

What do the screens show for `Cn1c(=O)oc2cc(S(=O)(=O)N3CCCC(C(=O)N4CCN(c5cccc(Cl)c5)CC4)C3)ccc21` (stereo not drawn)?
PINK1 modulator: inactive; KB-V1 MDR tox: inactive; KB-3-1 tox: 20.6µM

What do the screens show for `O=C(Nc1ccccc1)C1CCN(C(=O)c2ccco2)CC1`?
PINK1 modulator: inactive; KB-V1 MDR tox: inactive; SW480 rereplic: inactive; KB-3-1 tox: inactive; MCF10A rerep: inactive

What do the screens show for `CC(=O)c1cccc(-c2ccnc3c2CC(C(=O)NCc2cccs2)O3)c1` (stereo not drawn)?
PINK1 modulator: inactive; KB-V1 MDR tox: 2.3µM; KB-3-1 tox: 1µM

Results for O=C(N/N=C/c1cccc2ccccc12)c1n[nH]c2c1CCCC2 ?
PINK1 modulator: inactive; KB-V1 MDR tox: 2.59µM; SW480 rereplic: 5.8µM; KB-3-1 tox: 4.11µM; MCF10A rerep: inconclusive

Results for CC(=O)Nc1ccc(S(=O)(=O)Oc2ccc(N3C(=O)C4CCCCC4C3=O)cc2)cc1 (stereo not drawn) ?
PINK1 modulator: inactive; KB-V1 MDR tox: 18µM; SW480 rereplic: inactive; KB-3-1 tox: inconclusive; MCF10A rerep: inactive

How did COc1ccc(C(=O)C(CN2CCCC2)c2ccccc2)cc1 (stereo not drawn) do in these assays?
PINK1 modulator: inactive; KB-V1 MDR tox: 7.1µM; SW480 rereplic: inconclusive; KB-3-1 tox: 7.1µM; MCF10A rerep: inconclusive

Results for COc1cc(NC(=O)c2ccc([N+](=O)[O-])o2)ccc1NC(=O)c1cccs1 ?
PINK1 modulator: inactive; KB-V1 MDR tox: inactive; SW480 rereplic: 6.51µM; KB-3-1 tox: inconclusive; MCF10A rerep: inconclusive

What do the screens show for `Cc1ccccc1C(=O)Nc1ccc(OCc2cc(=O)n3ccccc3n2)cc1`?
PINK1 modulator: inactive

What do the screens show for `CC1(c2nnc(Cc3ccccc3)o2)CC(c2cccc(F)c2)=NO1` (stereo not drawn)?
PINK1 modulator: inactive; KB-V1 MDR tox: inactive; SW480 rereplic: inactive; KB-3-1 tox: inactive; MCF10A rerep: inactive

How did COc1ccccc1-c1ccnc(-n2ncc(C(=O)N3CCCCC3c3cccnc3)c2C)n1 (stereo not drawn) do in these assays?
PINK1 modulator: inactive

What do the screens show for `COc1ccc(OC)c(N2CC(O)=C(c3nc4ccccc4s3)C2=N)c1`?
PINK1 modulator: inactive; KB-V1 MDR tox: inactive; SW480 rereplic: inactive; KB-3-1 tox: inactive; MCF10A rerep: inactive

Results for CCC1(C)Cc2c(sc3nnn(CC(=O)Nc4ccccc4C)c(=O)c23)CO1 (stereo not drawn) ?
PINK1 modulator: inactive; KB-V1 MDR tox: 15µM; SW480 rereplic: inactive; KB-3-1 tox: inactive; MCF10A rerep: inactive

How did CCOC(=O)[C@]12CCCC=C1N(Cc1ccc(Cl)cc1Cl)C(=O)[C@H](CC(=O)NCc1cccc(C(F)(F)F)c1)C2 do in these assays?
PINK1 modulator: inactive; KB-V1 MDR tox: 16µM; KB-3-1 tox: inconclusive

Results for Cc1ccccc1NS(=O)(=O)c1ccc(C(=O)NCC(c2ccco2)N(C)C)cc1 (stereo not drawn) ?
PINK1 modulator: inactive; KB-V1 MDR tox: 15µM; SW480 rereplic: inactive; KB-3-1 tox: inactive; MCF10A rerep: inconclusive

Results for N=c1c(C(=O)NC2CCCC2)cc2c(=O)n3ccccc3nc2n1C1CCCCC1 ?
PINK1 modulator: inactive; KB-V1 MDR tox: inconclusive; SW480 rereplic: 4.6µM; KB-3-1 tox: inactive; MCF10A rerep: 2.9µM

Results for C=CC[n+]1c(-c2ccc(OCC)cc2)csc1NNC(=O)Nc1ccccc1 ?
PINK1 modulator: inactive; KB-V1 MDR tox: 18µM; SW480 rereplic: inactive; KB-3-1 tox: 18µM; MCF10A rerep: inactive

What do the screens show for `COc1ccc(S(=O)(=O)NCc2nc(N3CCCC3)c3cccc(C)c3n2)cc1OC`?
PINK1 modulator: inactive

Results for COc1cc(CNc2ccc(N3CCOCC3)cc2)ccc1OCC(=O)NC(C)(C)C ?
PINK1 modulator: inactive; KB-V1 MDR tox: inactive; SW480 rereplic: inactive; KB-3-1 tox: inactive; MCF10A rerep: inactive

Results for CCCC(=O)N1CCN(Cc2nc3cc([N+](=O)[O-])ccc3n2C)CC1 ?
PINK1 modulator: inactive; KB-V1 MDR tox: inactive; SW480 rereplic: 7.3µM; KB-3-1 tox: inactive; MCF10A rerep: inactive

Results for COc1ccccc1C1CN(CCNC(=O)c2cscn2)Cc2ccccc2O1 (stereo not drawn) ?
PINK1 modulator: inactive

What do the screens show for `COc1ccc(-c2c3c(=O)n(C)c(=O)n(C)c3c3n2-c2ccccc2NC3c2ccc(OC)cc2)cc1` (stereo not drawn)?
PINK1 modulator: inactive; KB-V1 MDR tox: inactive; KB-3-1 tox: inactive

Results for Oc1ccc(/C=N/Nc2ccnc3cc(Cl)ccc23)cc1O ?
PINK1 modulator: inactive; KB-V1 MDR tox: inactive; SW480 rereplic: 16µM; KB-3-1 tox: inactive; MCF10A rerep: inactive

Results for O=C(Nc1nnc(-c2cccs2)s1)C1CC1 ?
PINK1 modulator: inactive; KB-V1 MDR tox: inactive; SW480 rereplic: inactive; KB-3-1 tox: inconclusive; MCF10A rerep: inactive

What do the screens show for `O=c1cc(O)c2ccc(O)cc2o1`?
PINK1 modulator: inactive; KB-V1 MDR tox: inactive; SW480 rereplic: inactive; KB-3-1 tox: inactive; MCF10A rerep: inactive
